Among the test systems are SK-MEL-2 melanoma; EKVX NSCLC; SN12C renal; UO-31 renal; TK-10 renal; ACHN renal; CAKI-1 renal; A498 renal; CCRF-CEM leukemia; MOLT-4 leukemia; SR leukemia; RPMI-8226 leukemia; OVCAR-8 ovarian; OVCAR-5 ovarian; OVCAR-4 ovarian; SK-OV-3 ovarian; IGROV1 ovarian; HS 578T breast; NCI/ADR-RES ovarian; OVCAR-3 ovarian.
What all share (assay): NCI-60 one-dose screen, 48 h (100 = growth as untreated, 0 = no growth, -100 = all killed)
Settings in all cases: 10 µM unless noted

Drawing on PubChem BioAssay (NCI), this text covers growth for eight compounds.

Compounds without any hit were thinned out: in the full panel of roughly 83,000, 20% have a hit.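 How to read the values: 0–100, growth inhibition (40 = 60% inhibited); 0, no net growth; -100 to 0, cell death (-40 = 40% of starting cells died; -100 = all dead).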 Unmarked numbers belong to inactive results. Active and inactive are the calls of the source. How the source made its calls: active means growth percent below 10; inactive means the rest.

As to `CNC1=C([N+](=O)[O-])C(c2ccccc2O)C(C#N)=C(c2cccs2)O1` (configuration not stated), the growth in the assay with SK-MEL-2 melanoma was 74.2%; with EKVX NSCLC it was 97.2%; in the assay with SN12C renal, 98.2%; with UO-31 renal, 70.5%; with TK-10 renal, 100%; with ACHN renal it was 94.8%. In addition, the growth in the assay with CAKI-1 renal was 78%; with A498 renal, 110%; with CCRF-CEM leukemia it was 85.4%; in the assay with MOLT-4 leukemia it was 88.6%; with SR leukemia, 48.6%; in the assay with RPMI-8226 leukemia, 100%. The growth was 94.2% with OVCAR-8 ovarian; 104% in the assay on OVCAR-5 ovarian; 82.4% in the assay with OVCAR-4 ovarian; 94.5% in the assay with SK-OV-3 ovarian; 90.3% in the assay on IGROV1 ovarian; 92.3% in the assay with HS 578T breast. Besides, in the assay on NCI/ADR-RES ovarian, the growth was 102%.

For the compound `Nc1ncnc2c1N=C(c1ccc3c(c1)OCO3)CC(c1ccc(Cl)cc1)N2` (configuration not stated), the growth in the assay with SK-MEL-2 melanoma was 58.1%; with EKVX NSCLC, 71.1%; with SN12C renal, 93.3%; in the assay with UO-31 renal, 55.8%; in the assay with TK-10 renal it was 99.7%; with ACHN renal, 77.8%. Further, the growth with CAKI-1 renal was 74%; in the assay with A498 renal, 87%; with CCRF-CEM leukemia it was -33.1% (active); in the assay on MOLT-4 leukemia it was 69.4%; in the assay with SR leukemia, 41.3%; in the assay on RPMI-8226 leukemia, 18.4%. Moreover, the growth in the assay on OVCAR-8 ovarian was 89.8%; with OVCAR-5 ovarian, 68.5%; in the assay on OVCAR-4 ovarian it was 77.7%; in the assay on SK-OV-3 ovarian it was 78.9%; in the assay with OVCAR-3 ovarian it was 103%; in the assay on HS 578T breast, 70.2%. For the same compound, the growth with NCI/ADR-RES ovarian was 60%.

For `O=C(NNC(=O)c1cccc(Cl)c1)c1ccccc1`, the growth in the assay on SK-MEL-2 melanoma is 100%; with EKVX NSCLC it was 103%; in the assay on SN12C renal, 106%; in the assay with UO-31 renal, 99.3%; with TK-10 renal, 117%; in the assay on ACHN renal it was 130%. The growth with CAKI-1 renal is 103%; in the assay with A498 renal, 73.2%; in the assay with CCRF-CEM leukemia it was 98.4%; with MOLT-4 leukemia, 100%; in the assay with SR leukemia, 85.8%; in the assay with RPMI-8226 leukemia, 101%. For the same compound, the growth in the assay with OVCAR-8 ovarian is 106%; in the assay with OVCAR-5 ovarian, 103%; in the assay with OVCAR-4 ovarian, 103%; in the assay on SK-OV-3 ovarian, 114%; with IGROV1 ovarian, 115%; with HS 578T breast, 105%. Also, the growth in the assay on NCI/ADR-RES ovarian is 111%.

Turning to `COc1ccc(/C(C)=N/NC(=O)CSc2nc3ccccc3c(=O)n2CCc2ccc(S(N)(=O)=O)cc2)cc1`, the growth in the assay on SK-MEL-2 melanoma was 6.04% (active); in the assay on EKVX NSCLC it was 87.3%; in the assay with SN12C renal, 27.7%; with UO-31 renal, 32.4%; in the assay with TK-10 renal it was -39.8% (active); in the assay with ACHN renal, 34.7%. In addition, the growth was 28.9% in the assay on CAKI-1 renal; 5.05% (active) in the assay on A498 renal; 33.9% with CCRF-CEM leukemia; 43% with MOLT-4 leukemia; 40.2% with SR leukemia; 5.61% (active) with RPMI-8226 leukemia. In addition, the growth is -12.9% (active) in the assay on OVCAR-8 ovarian; 55% in the assay on OVCAR-5 ovarian; -54.1% (active) with OVCAR-4 ovarian; -31.8% (active) with SK-OV-3 ovarian; 19.1% with IGROV1 ovarian; 29.5% in the assay with HS 578T breast. In the assay on NCI/ADR-RES ovarian, the growth was 79.4%.

As for `CC(=O)c1ccc(Br)c([N+](=O)[O-])c1`, the growth in the assay with SK-MEL-2 melanoma was 102%; in the assay with EKVX NSCLC, 104%; with SN12C renal it was 104%; in the assay with UO-31 renal, 90.7%; in the assay with TK-10 renal, 91.5%; in the assay on ACHN renal it was 111%. Besides, the growth was -7.58% (active) in the assay with CAKI-1 renal; 76.9% with A498 renal; 98.1% in the assay on CCRF-CEM leukemia; 96.8% in the assay with MOLT-4 leukemia; 94.5% with SR leukemia; 96.6% in the assay with RPMI-8226 leukemia. For the same compound, the growth in the assay on OVCAR-8 ovarian is 107%; in the assay with OVCAR-5 ovarian, 119%; with OVCAR-4 ovarian it was 114%; in the assay on SK-OV-3 ovarian it was 109%; with IGROV1 ovarian it was 109%; with HS 578T breast, 90.7%.

Take `COc1ccc(C2c3cccn3-c3ccccc3N2C(C)=O)cc1` (configuration not stated): the growth was 117% in the assay with SK-MEL-2 melanoma; 85.9% in the assay with EKVX NSCLC; 99.8% in the assay with SN12C renal; 70.6% in the assay with UO-31 renal; 103% with TK-10 renal; 99% in the assay with ACHN renal. The growth was 84.2% with CAKI-1 renal; 86% in the assay with A498 renal; 88.3% in the assay with CCRF-CEM leukemia; 1.08% (active) in the assay with MOLT-4 leukemia; 74% with SR leukemia; 85.5% in the assay on RPMI-8226 leukemia. Besides, the growth in the assay on OVCAR-8 ovarian is 125%; in the assay on OVCAR-5 ovarian, 99.3%; in the assay with OVCAR-4 ovarian, 126%; with SK-OV-3 ovarian it was 101%; with IGROV1 ovarian, 74.3%; with OVCAR-3 ovarian, 95.3%. In the assay on NCI/ADR-RES ovarian, the growth is 91.2%.

For the compound `COc1ccc2[nH]cc(C3(c4c[nH]c5ccc(OC)cc45)C(=O)Nc4ccc(F)cc43)c2c1`, the growth in the assay on SK-MEL-2 melanoma is 98.3%; in the assay on EKVX NSCLC, 37%; in the assay on SN12C renal it was 106%; in the assay on UO-31 renal, 62%; in the assay with TK-10 renal it was 125%; with ACHN renal it was 86.7%. Also, the growth in the assay on CAKI-1 renal is 40.8%; with A498 renal, 60.8%; in the assay with CCRF-CEM leukemia, 15.4%; with MOLT-4 leukemia, 1.29% (active); in the assay with SR leukemia, 11.8%; with RPMI-8226 leukemia, 40.9%. Moreover, the growth is 94.4% with OVCAR-8 ovarian; 94.1% with OVCAR-5 ovarian; 86.7% in the assay on OVCAR-4 ovarian; 94.5% with SK-OV-3 ovarian; 74.2% with IGROV1 ovarian; 73.4% in the assay on HS 578T breast. For the same compound, in the assay with NCI/ADR-RES ovarian, the growth was 94%.

Consider `CC(C)CCSc1nc(Nc2ccccc2)c(C#N)c(-c2ccc(F)cc2)n1`, for which the growth was 90.6% in the assay with SK-MEL-2 melanoma; 65.1% in the assay with EKVX NSCLC; 38.9% in the assay with SN12C renal; 30% in the assay with UO-31 renal; 20.6% with TK-10 renal; 13.4% in the assay on ACHN renal. The growth in the assay on CAKI-1 renal is 55.5%; in the assay with A498 renal, 40%; in the assay on CCRF-CEM leukemia it was 49.3%; in the assay on MOLT-4 leukemia it was 51.5%; with SR leukemia, 37.4%; in the assay on RPMI-8226 leukemia, 50%. The growth was 42.2% in the assay with OVCAR-8 ovarian; 83.8% in the assay with OVCAR-5 ovarian; -18% (active) with OVCAR-4 ovarian; 67.2% with SK-OV-3 ovarian; 33.5% in the assay on IGROV1 ovarian; 28.8% with OVCAR-3 ovarian. Besides, the results for the growth in the assay with HS 578T breast and with NCI/ADR-RES ovarian were 49.5% and 56.8%, respectively.
